SMILES strings stand for the structures. This is part of a sample that, as a whole, favours compounds with a hit. Of some 83,000 tested, about 20% had one in any assay.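 The endpoint reported here, percent growth, reads 100 for growth as untreated, 0 for no net growth and -100 for all cells dead.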 Values without a mark were called inactive. Active and inactive are the calls of the source. The calls were made as follows: active = growth percent below 10; inactive = the rest.

Test systems include T-47D breast; BT-549 breast; MDA-MB-435 melanoma; SW-620 colon; MCF7 breast; HCC-2998 colon; KM12 colon; HCT-116 colon.
What all share (test): NCI-60 one-dose screen, 48 h (100 = growth as untreated, 0 = no growth, -100 = all killed)
Common to all, as to conditions: 10 µM unless noted

As to `O=C(CCN1CCCC1)Nc1ccc2c(NCCCc3ccccc3)c3ccccc3nc2c1`, the growth is 11.6% in the assay with T-47D breast; 47.7% in the assay on BT-549 breast; -87.8% (active) with MDA-MB-435 melanoma; -63.3% (active) with SW-620 colon; -44.3% (active) in the assay on MCF7 breast; 2.16% (active) in the assay with HCC-2998 colon. Besides, the growth in the assay on KM12 colon is -10% (active).
`CN1CCN(C(=O)[C@]23CCC(C)(C)C[C@H]2C2=CC[C@@H]4[C@@]5(C)C/C(=C/c6cccnc6)C(=O)C(C)(C)[C@@H]5CC[C@@]4(C)[C@]2(C)CC3)CC1`: the growth was 34.5% with T-47D breast; 82% in the assay on BT-549 breast; 59.1% in the assay on MDA-MB-435 melanoma; 44.6% in the assay on SW-620 colon; 22.9% with MCF7 breast; 66.6% with HCC-2998 colon. Further, in the assay on KM12 colon, the growth was 55.1%.
Turning to `O=C(CSc1nc2sc3c(c2c(=O)n1-c1ccc(Cl)cc1)CCCC3)Nc1nc(-c2cccc(Br)c2)cs1`, the growth was 76.9% in the assay with T-47D breast; 92.1% in the assay on BT-549 breast; 97.5% in the assay on MDA-MB-435 melanoma; 78.9% in the assay with SW-620 colon; 87.4% with MCF7 breast; 107% in the assay with HCC-2998 colon. Also, the growth in the assay on KM12 colon was 83.8%.
On to `CCOC(=O)Nc1ccc(-c2ccc3c(c2)NC(=O)/C3=C\c2ccc[nH]2)cc1`, for which the growth in the assay on T-47D breast was 6.7% (active); in the assay with MDA-MB-435 melanoma it was 102%; in the assay on SW-620 colon it was 113%; with MCF7 breast it was 10%; in the assay on HCT-116 colon, 107%; in the assay on HCC-2998 colon it was 85.8%. For the same molecule, the growth in the assay with KM12 colon is 63.6%.
Consider `COc1ccccc1NC(=O)C1CC(c2ccc(F)cc2)=NO1` (configuration not stated), for which the growth was 93.9% with T-47D breast; 103% in the assay on MDA-MB-435 melanoma; 102% in the assay on SW-620 colon; 90.8% with MCF7 breast; 103% in the assay on HCT-116 colon; 90.1% in the assay with HCC-2998 colon. The growth in the assay with KM12 colon is 101%.
Turning to `CC(=O)[C@@H]1CC[C@]2(C(N)=O)CC[C@]3(C)[C@H](CC[C@@H]4[C@@]5(C)CCCNC(C)(C)[C@@H]5CC[C@]43C)[C@@H]12`, the growth in the assay on BT-549 breast is 87.1%; with MDA-MB-435 melanoma, 83.9%; in the assay on SW-620 colon, 90.4%; with MCF7 breast, 72.1%; in the assay with HCT-116 colon it was 65.1%; in the assay with HCC-2998 colon, 92%.
Consider `O=C1OC(Cc2ccccc2)C1c1ccccc1` (configuration not stated), for which the growth in the assay on T-47D breast is 93.7%; in the assay with MDA-MB-435 melanoma it was 102%; with SW-620 colon, 107%; in the assay on MCF7 breast, 98.1%; with HCC-2998 colon, 99.5%; with KM12 colon, 101%.
Consider `COc1cc(C2C3=C(COC3=O)N(CCO)c3cc4c(cc32)CCC4)cc(OC)c1OC` (configuration not stated), for which the growth with T-47D breast is 54.1%; in the assay with MDA-MB-435 melanoma, -9.03% (active); in the assay with SW-620 colon, 21.4%; in the assay with MCF7 breast it was -16.2% (active); in the assay on HCT-116 colon, -35.3% (active); in the assay with HCC-2998 colon, -32.4% (active). Further, the growth in the assay on KM12 colon is -16.9% (active).
Take `N#C/C(=C\c1cccc(C#N)c1)c1ccccc1`: the growth is 78.7% with T-47D breast; 100% with MDA-MB-435 melanoma; 105% with SW-620 colon; 105% in the assay with MCF7 breast; 94.2% in the assay with HCT-116 colon; 93.1% in the assay on HCC-2998 colon. Further, the growth in the assay with KM12 colon was 102%.
For the molecule `COC(=O)C(CC=O)C(=O)C(=O)Nc1cccc(C(F)(F)F)c1` (configuration not stated), the growth in the assay with T-47D breast was 77.4%; in the assay with MDA-MB-435 melanoma, 107%; in the assay with SW-620 colon, 95.6%; with MCF7 breast it was 104%; with HCT-116 colon, 90.1%; with HCC-2998 colon, 97%. Besides, the growth in the assay with KM12 colon is 100%.
Regarding `COc1ccc(Cc2cnc(NC(=O)c3ccc4c(c3)OCCO4)s2)cc1`, the growth is 42.8% with T-47D breast; 4.11% (active) in the assay with MDA-MB-435 melanoma; 31.4% with SW-620 colon; 9.58% (active) with MCF7 breast; 7.75% (active) in the assay on HCT-116 colon; 18.8% in the assay on HCC-2998 colon. Also, the growth in the assay with KM12 colon is 10.3%.
As for `C=C1C(=O)O[C@H]2[C@H]1CC/C(C(=O)NCCCCCNC(=O)/C1=C/CC[C@@]3(C)O[C@H]3[C@H]3OC(=O)C(=C)[C@@H]3CC1)=C\CC[C@@]1(C)O[C@@H]21`, the growth with T-47D breast was 94.2%; in the assay with MDA-MB-435 melanoma it was 105%; in the assay with SW-620 colon, 101%; in the assay with MCF7 breast, 88.2%; in the assay on HCT-116 colon it was 87%; in the assay with HCC-2998 colon it was 105%. Also, the growth in the assay with KM12 colon is 103%.
Take `COc1ccc(C(=O)CC#N)cc1`: the growth in the assay with BT-549 breast is 107%; in the assay on MDA-MB-435 melanoma, 132%; with SW-620 colon, 107%; in the assay with MCF7 breast it was 96.7%; with HCT-116 colon, 106%; in the assay on HCC-2998 colon, 112%.
For the molecule `O=C1Nc2ccc(F)cc2/C1=C\c1c(-c2ccccc2)nc2ccccn12`, the growth in the assay on T-47D breast was 61.8%; in the assay with MDA-MB-435 melanoma, -10.1% (active); in the assay with SW-620 colon, 49.8%; in the assay on MCF7 breast it was 61.3%; in the assay on HCT-116 colon, 63.8%; with HCC-2998 colon, 93.3%. Also, the growth in the assay on KM12 colon is 45.7%.
Turning to `O=c1[nH]nc(-c2ccccc2)c2sc3ncc(-c4ccc(Br)cc4)n3c12`, the growth with T-47D breast was 43.1%; in the assay on MDA-MB-435 melanoma it was -25.7% (active); in the assay with SW-620 colon, 35%; in the assay with MCF7 breast, 28.9%; with HCT-116 colon it was 16.6%; in the assay on HCC-2998 colon, 89.8%. Also, in the assay with KM12 colon, the growth was 33.9%.
With `COc1ccc(NC(N)=NCCCOc2ccc(F)cc2)cc1`, the growth is 23.2% in the assay with T-47D breast; 80.4% in the assay on MDA-MB-435 melanoma; 88.6% with SW-620 colon; 10.7% with MCF7 breast; 54% in the assay with HCT-116 colon; 76.3% with HCC-2998 colon. For the same molecule, the growth with KM12 colon is 84.4%.
In the case of `O=C1c2c(c3c4cccc(F)c4[nH]c3c3ccc4ccccc4c23)C(=O)N1O`, the growth with T-47D breast is 19.6%; in the assay with MDA-MB-435 melanoma, 60.7%; in the assay on SW-620 colon, 31.2%; with MCF7 breast it was 19.4%; in the assay with HCT-116 colon, 16.9%; in the assay with HCC-2998 colon, 76.3%. Also, the growth with KM12 colon was 25.4%.
In the case of `C#CCNC(=O)c1cccc2c1cc(C)n2-c1nc2c(c(NCc3ccccc3)n1)CCCC2`, the growth is -11.6% (active) in the assay with T-47D breast; -61.3% (active) in the assay on MDA-MB-435 melanoma; -4.61% (active) in the assay on SW-620 colon; -0.959% (active) in the assay on MCF7 breast; -41.5% (active) in the assay on HCT-116 colon; -84.2% (active) with HCC-2998 colon. Further, the growth in the assay with KM12 colon is -43.6% (active).
Consider `O=C(Nc1ccccc1)Nc1ccc2cc3ccc(NC(=O)Nc4ccccc4)cc3nc2c1`, for which the growth is -3.77% (active) with T-47D breast; 21.9% with MDA-MB-435 melanoma; -62.7% (active) in the assay on SW-620 colon; 27.2% in the assay with MCF7 breast; -28.9% (active) with HCC-2998 colon; 38.9% in the assay with KM12 colon.
As for `O=C(/C=C/c1ccc(F)cc1)c1ccc(NC(=O)N2CCN(c3cc4c(cc3F)c(=O)c(C(=O)O)cn4C3CC3)CC2)cc1`, the growth in the assay on T-47D breast was 93.6%; with MDA-MB-435 melanoma, 95.3%; with SW-620 colon, 92%; in the assay with MCF7 breast it was 96.9%; in the assay on HCC-2998 colon it was 103%; in the assay on KM12 colon it was 100%.
Consider `O=C(CCN1CCCC1)c1ccc([N+](=O)[O-])cc1`, for which the growth with T-47D breast is 88.6%; with MDA-MB-435 melanoma, 107%; in the assay on SW-620 colon it was 105%; in the assay with MCF7 breast, 87.6%; in the assay with HCT-116 colon, 105%; with HCC-2998 colon, 94.8%. Also, in the assay with KM12 colon, the growth is 105%.
`CC1(C)CC[C@]2(C(=O)O)CC[C@]3(C)C(=CC[C@@H]4[C@@]5(C)Cc6c([nH]c7ccccc67)C(C)(C)[C@@H]5CC[C@]43C)[C@@H]2C1`: the growth in the assay with T-47D breast was 49.5%; in the assay on MDA-MB-435 melanoma, 79.3%; in the assay with SW-620 colon it was 23.1%; in the assay on MCF7 breast it was 19.4%; with HCT-116 colon it was 8.26% (active); in the assay with HCC-2998 colon it was 38.7%. For the same molecule, in the assay on KM12 colon, the growth was 17.7%.
As to `COc1ccc(C(=O)NNc2nc(Cl)nc(N3CCN(C(c4ccccc4)c4ccccc4)CC3)n2)cc1`, the growth with T-47D breast was 85.5%; in the assay on MDA-MB-435 melanoma, 90.6%; in the assay on SW-620 colon, 9.22% (active); in the assay with MCF7 breast, 89.3%; with HCC-2998 colon, -10.7% (active); in the assay with KM12 colon it was 92.4%.
Regarding `CCOc1cccc(-c2nc(N)nc(Nc3ccccc3SSc3ccccc3Nc3nc(N)nc(-c4cccc(OCC)c4)n3)n2)c1`, the growth with T-47D breast was 44.5%; in the assay with MDA-MB-435 melanoma it was 88.8%; with SW-620 colon, 76.4%; in the assay with MCF7 breast, 70.1%; in the assay on HCT-116 colon, 57.2%; in the assay with HCC-2998 colon, 97.8%. Further, the growth with KM12 colon is 40.6%.
For the molecule `Cc1ccc(S(=O)(=O)NNC(=O)/C(=C\c2ccc(Cl)cc2)c2nc3ccccc3s2)cc1`, the growth with T-47D breast is 95%; in the assay with MDA-MB-435 melanoma it was 96.9%; in the assay with SW-620 colon, 93.6%; in the assay on MCF7 breast, 78.7%; in the assay on HCT-116 colon, 84.3%; in the assay on HCC-2998 colon it was 103%. Also, the growth in the assay on KM12 colon is 96.6%.
Turning to `O=[N+]([O-])CC(c1ccccc1F)c1c[nH]c2ccccc12` (configuration not stated), the growth was 59.4% in the assay with T-47D breast; 3.66% (active) in the assay on MDA-MB-435 melanoma; 39% with SW-620 colon; 54.3% in the assay on MCF7 breast; 65.2% in the assay on HCT-116 colon; 80.6% with HCC-2998 colon. In the assay on KM12 colon, the growth was 59.5%.
On to `C=C1C(=O)O[C@H]2[C@H]1CC/C(COC(=O)NCc1c[nH]c3ccc(Br)cc13)=C\CC[C@@]1(C)O[C@@H]21`, for which the growth in the assay with T-47D breast was -68% (active); in the assay on MDA-MB-435 melanoma it was -56.5% (active); with SW-620 colon it was -71.3% (active); in the assay on MCF7 breast it was 16.6%; in the assay on HCT-116 colon it was -83.1% (active); with HCC-2998 colon it was 53.3%. In addition, the growth in the assay with KM12 colon was 19.5%.
Take `COc1ccc(C/C(C)=C(/c2ccc(OCCCN(C)C)cc2)c2ccc(OC(C)=O)cc2)cc1`: the growth with T-47D breast is 56.4%; in the assay on MDA-MB-435 melanoma, 48.4%; in the assay on SW-620 colon, 87.8%; in the assay with MCF7 breast, 18.1%; in the assay with HCT-116 colon, 55.3%; in the assay on HCC-2998 colon, 70.3%. Besides, the growth in the assay with KM12 colon was 80.7%.
`COc1cc2oc(-c3cccc(C(=O)Nc4ccc5c(c4)OCO5)c3)cc(=O)c2c(O)c1OC`: the growth was 69.5% with T-47D breast; 79.1% with MDA-MB-435 melanoma; 84.5% with SW-620 colon; 91.6% in the assay on MCF7 breast; 57% in the assay on HCT-116 colon; 105% in the assay with HCC-2998 colon. The growth in the assay with KM12 colon was 70.6%.

Source of the values: PubChem BioAssay (NCI).
